Source: publication PMC5700166
Residue numbers refer to the chain shown, from its start.

Assays:
Assay in all cases: protein-binding microarray (PBM); PBM: ~300 nM protein, 6 mM HEPES pH 7.8, 80 mM KCl, 0.5 mM EDTA, 0.5 mM EGTA, 6% glycerol, 35 ng/ul poly-dIdC, 1% milk, 1 h, room temperature; Ap Aiptasia and Nv Nematostella (sea anemones) / Co Capsaspora / Aq Amphimedon (sponge) / Dm Drosophila / Hu human; RHD is the Rel homology domain; high values mean tight binding
Conditions in all cases: dsDNA, one strand shown
[1] = molecular target: T1, GST-Ap-NF-kB RHD (Exaiptasia pallida (Aiptasia), UniProt A0A913YAJ5 2-422)
T1 sequence: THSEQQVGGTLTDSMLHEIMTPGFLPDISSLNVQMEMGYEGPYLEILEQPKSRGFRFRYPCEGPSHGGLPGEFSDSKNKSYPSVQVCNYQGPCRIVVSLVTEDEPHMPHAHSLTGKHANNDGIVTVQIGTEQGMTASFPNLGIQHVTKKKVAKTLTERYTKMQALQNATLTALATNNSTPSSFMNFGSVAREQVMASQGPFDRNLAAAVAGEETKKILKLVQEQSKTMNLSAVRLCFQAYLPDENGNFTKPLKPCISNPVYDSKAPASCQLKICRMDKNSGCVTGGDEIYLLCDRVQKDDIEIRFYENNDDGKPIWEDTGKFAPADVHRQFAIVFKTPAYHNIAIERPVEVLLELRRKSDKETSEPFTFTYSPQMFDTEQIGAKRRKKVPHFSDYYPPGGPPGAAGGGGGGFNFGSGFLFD

[2] = molecular target: T2, GST-Nv-NF-kB (Cys allele) (Nematostella vectensis, UniProt E5G601 2-411)
T2 sequence: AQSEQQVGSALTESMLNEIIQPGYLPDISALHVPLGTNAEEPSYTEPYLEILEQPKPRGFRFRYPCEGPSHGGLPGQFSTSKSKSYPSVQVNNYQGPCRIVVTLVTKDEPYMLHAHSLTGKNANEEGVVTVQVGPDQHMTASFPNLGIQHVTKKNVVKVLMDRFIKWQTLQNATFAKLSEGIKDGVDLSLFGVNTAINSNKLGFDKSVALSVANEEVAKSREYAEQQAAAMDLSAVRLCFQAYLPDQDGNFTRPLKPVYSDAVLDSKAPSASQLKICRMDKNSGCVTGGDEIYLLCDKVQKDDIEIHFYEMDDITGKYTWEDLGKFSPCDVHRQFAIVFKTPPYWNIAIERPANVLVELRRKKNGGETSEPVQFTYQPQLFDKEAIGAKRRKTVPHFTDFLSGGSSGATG

[3] = molecular target: T3, GST-Nv-NF-kB (Ser allele) (Nematostella vectensis, UniProt A7UNT2 2-411)
T3 sequence: T2 sequence with Q21R, C66S, S207N, E215Q, V217A, E225K, A268E, D399E

[4] = molecular target: T4, GST-Dm-Relish (Drosophila melanogaster, UniProt Q94527 99-473)
T4 sequence: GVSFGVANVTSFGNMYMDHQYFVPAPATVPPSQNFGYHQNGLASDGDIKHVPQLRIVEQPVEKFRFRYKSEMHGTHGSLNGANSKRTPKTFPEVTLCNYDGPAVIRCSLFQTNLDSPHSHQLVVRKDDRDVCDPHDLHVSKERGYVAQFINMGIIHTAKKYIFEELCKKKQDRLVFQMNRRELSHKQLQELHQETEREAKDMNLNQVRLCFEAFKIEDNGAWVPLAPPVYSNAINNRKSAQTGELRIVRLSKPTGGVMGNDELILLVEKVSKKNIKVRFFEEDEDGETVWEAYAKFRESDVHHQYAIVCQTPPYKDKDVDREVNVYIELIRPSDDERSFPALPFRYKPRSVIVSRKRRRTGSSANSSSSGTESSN

[5] = molecular target: T5, GST-Aq-NF-kB (Amphimedon queenslandica, UniProt A9Y5G7 2-389)
T5 sequence: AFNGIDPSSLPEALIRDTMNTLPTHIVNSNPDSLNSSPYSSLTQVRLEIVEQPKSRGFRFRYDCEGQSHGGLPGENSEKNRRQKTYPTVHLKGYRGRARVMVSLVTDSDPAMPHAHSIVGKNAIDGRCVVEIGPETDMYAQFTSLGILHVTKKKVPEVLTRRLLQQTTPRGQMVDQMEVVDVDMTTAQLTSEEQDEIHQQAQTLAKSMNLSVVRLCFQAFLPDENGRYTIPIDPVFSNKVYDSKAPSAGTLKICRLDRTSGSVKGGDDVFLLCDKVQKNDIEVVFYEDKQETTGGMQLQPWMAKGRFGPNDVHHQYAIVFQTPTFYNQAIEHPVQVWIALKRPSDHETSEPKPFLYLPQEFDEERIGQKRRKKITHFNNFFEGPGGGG

[6] = molecular target: GST-Hu-p50 (Homo sapiens, UniProt P19838 7-356)
[7] = molecular target: T6, GST-Co-NF-kB (Capsaspora owczarzaki, UniProt F1ARL5 200-546)
T6 sequence: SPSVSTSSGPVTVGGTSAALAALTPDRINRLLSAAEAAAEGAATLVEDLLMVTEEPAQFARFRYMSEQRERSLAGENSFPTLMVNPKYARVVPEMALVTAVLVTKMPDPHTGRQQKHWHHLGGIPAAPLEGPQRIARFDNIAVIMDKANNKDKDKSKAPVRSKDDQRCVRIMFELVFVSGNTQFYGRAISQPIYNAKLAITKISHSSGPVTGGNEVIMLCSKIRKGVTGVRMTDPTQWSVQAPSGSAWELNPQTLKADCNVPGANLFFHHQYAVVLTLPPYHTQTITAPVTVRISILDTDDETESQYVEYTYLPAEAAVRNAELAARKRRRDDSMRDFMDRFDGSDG

GST-Hu-p50, sequence (P19838 7-356): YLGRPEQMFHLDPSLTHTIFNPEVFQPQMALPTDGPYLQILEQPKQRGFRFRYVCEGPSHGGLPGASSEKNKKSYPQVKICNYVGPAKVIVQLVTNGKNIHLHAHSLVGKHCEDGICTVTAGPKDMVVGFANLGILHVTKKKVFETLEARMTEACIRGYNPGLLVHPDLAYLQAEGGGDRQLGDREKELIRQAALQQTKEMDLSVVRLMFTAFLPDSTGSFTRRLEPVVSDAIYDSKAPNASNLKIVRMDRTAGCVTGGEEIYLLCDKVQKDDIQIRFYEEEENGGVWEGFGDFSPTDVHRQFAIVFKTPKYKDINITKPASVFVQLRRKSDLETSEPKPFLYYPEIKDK

CCGATTAACATCAGGGATTTCACTGATGTTAATCGGGTCTTGATTCGCTTGACGCTGCTG
binding signal [1]: 2.71 z-score
binding signal [2]: 2.33 z-score
binding signal [3]: 1.49 z-score
binding signal [4]: 6.3 z-score
binding signal [5]: 4.19 z-score
binding signal [6]: 2.38 z-score

CCGATTAACATCAGGGACTTCTATGATGTTAATCGGGTCTTGATTCGCTTGACGCTGCTG
binding signal [1]: 5.47 z-score
binding signal [2]: 6.35 z-score
binding signal [3]: 7.05 z-score
binding signal [4]: 3.93 z-score
binding signal [5]: 5.24 z-score
binding signal [6]: 5.28 z-score

CCGATTAACATCAGGCCATTCCCTGATGTTAATCGGGTCTTGATTCGCTTGACGCTGCTG
binding signal [1]: 1.39 z-score
binding signal [2]: 2.63 z-score
binding signal [3]: 1.77 z-score
binding signal [4]: 2.6 z-score
binding signal [5]: 4.37 z-score
binding signal [6]: 1.79 z-score

CCGATTAACATCAGGGACTTCACTGATGTTAATCGGGTCTTGATTCGCTTGACGCTGCTG
binding signal [1]: 3.82 z-score
binding signal [2]: 4.27 z-score
binding signal [3]: 4.08 z-score
binding signal [4]: 7.9 z-score
binding signal [5]: 5.14 z-score
binding signal [6]: 4.12 z-score

CCGATTAACATCAAGGGACTTCCTGATGTTAATCGGGTCTTGATTCGCTTGACGCTGCTG
binding signal [1]: 6.06 z-score
binding signal [2]: 7.09 z-score
binding signal [7]: 1.07 z-score
binding signal [4]: 7.2 z-score
binding signal [5]: 6.58 z-score
binding signal [6]: 5.08 z-score

CCGATTAACATCAGGGTTTTTAGTGATGTTAATCGGGTCTTGATTCGCTTGACGCTGCTG
binding signal [1]: 2.02 z-score
binding signal [2]: 1.3 z-score
binding signal [3]: 2.09 z-score
binding signal [4]: 2.9 z-score
binding signal [5]: 2.58 z-score
binding signal [6]: 1.99 z-score

CCGATTAACATCAGGGGACCCCCTGATGTTAATCGGGTCTTGATTCGCTTGACGCTGCTG
binding signal [1]: 9.65 z-score
binding signal [2]: 6.03 z-score
binding signal [7]: 4.17 z-score
binding signal [4]: 10.7 z-score
binding signal [5]: 8.56 z-score
binding signal [6]: 5.4 z-score

CCGATTAACATCAGGGTACTACCTGATGTTAATCGGGTCTTGATTCGCTTGACGCTGCTG
binding signal [1]: 2.34 z-score
binding signal [2]: 1.63 z-score
binding signal [3]: 2.2 z-score
binding signal [4]: 1.62 z-score
binding signal [5]: 4.13 z-score
binding signal [6]: 1.43 z-score

CCGATTAACATCACACTCCCCCCTGATGTTAATCGGGTCTTGATTCGCTTGACGCTGCTG
binding signal [1]: 5.44 z-score
binding signal [2]: 4.08 z-score
binding signal [7]: 6.07 z-score
binding signal [4]: 3.37 z-score
binding signal [5]: 3.93 z-score
binding signal [6]: 5.38 z-score

CCGATTAACATCAAGAAAATCCCTGATGTTAATCGGGTCTTGATTCGCTTGACGCTGCTG
binding signal [1]: 5.56 z-score
binding signal [2]: 5.43 z-score
binding signal [7]: 2.27 z-score
binding signal [4]: 6.64 z-score
binding signal [5]: 5.58 z-score
binding signal [6]: 4.6 z-score

CCGATTAACATCAAAAAAGTACCTGATGTTAATCGGGTCTTGATTCGCTTGACGCTGCTG
binding signal [1]: 4.63 z-score
binding signal [2]: 7.84 z-score
binding signal [3]: 11.4 z-score
binding signal [4]: 9.37 z-score
binding signal [5]: 5.47 z-score
binding signal [6]: 5.8 z-score

CCGATTAACATCAAACCACCCCCTGATGTTAATCGGGTCTTGATTCGCTTGACGCTGCTG
binding signal [1]: 3.91 z-score
binding signal [2]: 3.14 z-score
binding signal [7]: 3.81 z-score
binding signal [4]: 2.92 z-score
binding signal [5]: 3.77 z-score
binding signal [6]: 4.3 z-score

CCGATTAACATCAGGATAGTCCCTGATGTTAATCGGGTCTTGATTCGCTTGACGCTGCTG
binding signal [1]: 5.8 z-score
binding signal [2]: 5.23 z-score
binding signal [3]: 4.11 z-score
binding signal [4]: 2.84 z-score
binding signal [5]: 6.61 z-score
binding signal [6]: 4.05 z-score

CCGATTAACATCAGGGAGTCACCTGATGTTAATCGGGTCTTGATTCGCTTGACGCTGCTG
binding signal [1]: 3.25 z-score
binding signal [2]: 1.16 z-score
binding signal [3]: 1.39 z-score
binding signal [4]: 8.86 z-score
binding signal [5]: 3.63 z-score
binding signal [6]: 1.96 z-score

CCGATTAACATCAGGGAAGGCCCTGATGTTAATCGGGTCTTGATTCGCTTGACGCTGCTG
binding signal [1]: 4.52 z-score
binding signal [2]: 4.31 z-score
binding signal [3]: 1.93 z-score
binding signal [4]: 8.94 z-score
binding signal [5]: 6.45 z-score
binding signal [6]: 2.96 z-score

CCGATTAACATCAAGGGAACCCCTGATGTTAATCGGGTCTTGATTCGCTTGACGCTGCTG
binding signal [1]: 5.4 z-score
binding signal [2]: 3.13 z-score
binding signal [3]: 1.95 z-score
binding signal [4]: 9.38 z-score
binding signal [5]: 5.18 z-score
binding signal [6]: 3.12 z-score

CCGATTAACATCACGGTTATTCCTGATGTTAATCGGGTCTTGATTCGCTTGACGCTGCTG
binding signal [1]: 1.09 z-score
binding signal [2]: 1.52 z-score
binding signal [3]: 2.15 z-score
binding signal [4]: 3.64 z-score
binding signal [5]: 2.03 z-score
binding signal [6]: 3.59 z-score

CCGATTAACATCAAAAAGCCCCTTGATGTTAATCGGGTCTTGATTCGCTTGACGCTGCTG
binding signal [1]: 7.33 z-score
binding signal [2]: 9.57 z-score
binding signal [3]: 7.49 z-score
binding signal [4]: 8.7 z-score
binding signal [5]: 7.9 z-score
binding signal [6]: 6.72 z-score

CCGATTAACATCAGGAGAGCCCCTGATGTTAATCGGGTCTTGATTCGCTTGACGCTGCTG
binding signal [1]: 3.65 z-score
binding signal [2]: 3.73 z-score
binding signal [3]: 1.67 z-score
binding signal [4]: 2.24 z-score
binding signal [5]: 6.28 z-score
binding signal [6]: 3.2 z-score

CCGATTAACATCAGGGGACTTCATGATGTTAATCGGGTCTTGATTCGCTTGACGCTGCTG
binding signal [1]: 6.7 z-score
binding signal [2]: 5.76 z-score
binding signal [7]: 2.35 z-score
binding signal [4]: 6.09 z-score
binding signal [5]: 5.48 z-score
binding signal [6]: 5.72 z-score

CCGATTAACATCAGAAAAATACCTGATGTTAATCGGGTCTTGATTCGCTTGACGCTGCTG
binding signal [1]: 1.31 z-score
binding signal [2]: 2.43 z-score
binding signal [3]: 3.74 z-score
binding signal [4]: 4.9 z-score
binding signal [5]: 3.17 z-score
binding signal [6]: 3.16 z-score

CCGATTAACATCAGGCAAGCCCCTGATGTTAATCGGGTCTTGATTCGCTTGACGCTGCTG
binding signal [1]: 2.62 z-score
binding signal [2]: 2.83 z-score
binding signal [3]: 1.38 z-score
binding signal [4]: 2.46 z-score
binding signal [5]: 5.11 z-score
binding signal [6]: 3.36 z-score

CCGATTAACATCAGGGACTTCCATGATGTTAATCGGGTCTTGATTCGCTTGACGCTGCTG
binding signal [1]: 5.02 z-score
binding signal [2]: 5.5 z-score
binding signal [3]: 5.01 z-score
binding signal [4]: 6.69 z-score
binding signal [5]: 5.53 z-score
binding signal [6]: 4.56 z-score

CCGATTAACATCAAAAGCCCCCTTGATGTTAATCGGGTCTTGATTCGCTTGACGCTGCTG
binding signal [1]: 6.3 z-score
binding signal [2]: 6.73 z-score
binding signal [7]: 1.89 z-score
binding signal [4]: 7.9 z-score
binding signal [5]: 6.88 z-score
binding signal [6]: 6.5 z-score

CCGATTAACATCAGGAAGTACCCTGATGTTAATCGGGTCTTGATTCGCTTGACGCTGCTG
binding signal [1]: 3.65 z-score
binding signal [2]: 3.73 z-score
binding signal [3]: 3.95 z-score
binding signal [4]: 6.69 z-score
binding signal [5]: 6.15 z-score
binding signal [6]: 3.47 z-score

CCGATTAACATCAGGAGAGTCCCTGATGTTAATCGGGTCTTGATTCGCTTGACGCTGCTG
binding signal [1]: 4.86 z-score
binding signal [2]: 5.29 z-score
binding signal [3]: 3.96 z-score
binding signal [4]: 3.65 z-score
binding signal [5]: 7.1 z-score
binding signal [6]: 3.89 z-score

CCGATTAACATCAGGGGCTTTACTGATGTTAATCGGGTCTTGATTCGCTTGACGCTGCTG
binding signal [1]: 4.24 z-score
binding signal [2]: 5.11 z-score
binding signal [3]: 3.48 z-score
binding signal [4]: 7.41 z-score
binding signal [5]: 5.73 z-score
binding signal [6]: 4.83 z-score
